The source made the active and inactive calls.
Legend:
[1] = test system: PRMT1 (protein arginine N-methyltransferase 1); assay: PRMT1 binders on small-molecule microarrays, primary screen, biochemical, small-molecule microarray, 635 nm fluorescence (AID 1088); settings: small-molecule microarray binding, higher = more signal;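 further: binding of Prmt1 protein to compounds spotted on small-molecule microarray slides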
[2] = yeast growth modulation, basal conditions, primary screen, YJM789 clinical isolate, OD600, 24 h (AID 1089);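 further: growth of clinical yeast isolate S. cerevisiae YJM 789 seeded 1000 cells per well; test concentration not given here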; settings: S. cerevisiae YJM789 growth, higher = more signal, called active from +8 up or from −8 down
[3] = fission yeast growth modulation, primary screen, strain 972, OD600, 24 h, no modulator (AID 1090);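 further: basal condition with compound alone and no growth modifier present; test concentration not given here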; settings: S. pombe 972 growth, higher = more signal, called active from +8 up or from −8 down
[4] = S. cerevisiae growth modulation with rapamycin, primary screen, strain BY4716, OD600, 96 h (AID 1091); settings: higher = more signal, called active from +8 up or from −8 down; further: test concentration not given here
[5] = molecular target: Torsin-1A-interacting protein 2 (Homo sapiens) (UniProt Q8NFQ8); assay: LULL1 binders on small-molecule microarray, primary screen, cell lysate, human LULL1 lysate, 635/667 nm fluorescence (AID 1092); settings: hLULL1 lysate binding, 635 nm fluorescence, higher = more signal;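 further: probe is lysate of COS7 cells overexpressing human LULL1; score merges per-feature 667 nm fluorescence with signal-to-noise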
Sequence of Torsin-1A-interacting protein 2 (Homo sapiens) (Q8NFQ8 whole entry, looked up): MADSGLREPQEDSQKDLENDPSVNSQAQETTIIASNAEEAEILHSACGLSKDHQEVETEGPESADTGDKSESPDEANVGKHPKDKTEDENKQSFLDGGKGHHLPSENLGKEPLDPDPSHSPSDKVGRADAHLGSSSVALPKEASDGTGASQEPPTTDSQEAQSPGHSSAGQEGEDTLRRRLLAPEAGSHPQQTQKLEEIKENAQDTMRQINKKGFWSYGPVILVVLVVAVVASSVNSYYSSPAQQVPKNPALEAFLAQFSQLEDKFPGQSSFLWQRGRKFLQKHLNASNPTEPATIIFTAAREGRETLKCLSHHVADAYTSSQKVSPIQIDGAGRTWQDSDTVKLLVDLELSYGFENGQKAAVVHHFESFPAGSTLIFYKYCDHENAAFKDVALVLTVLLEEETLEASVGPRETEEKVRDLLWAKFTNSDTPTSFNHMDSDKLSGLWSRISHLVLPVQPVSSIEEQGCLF

[6] = E. coli growth modulation, two-sided OD650, primary screen, E. coli filamentation project, strain DRC41, 24 h (AID 1093); settings: OD650, 24 h, higher = more signal, called active from +8 up or from −8 down;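 further: MC1000 strain lacking acrAB efflux and sulA so SOS filamentation is blocked; test concentration not given here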
[7] = small-molecule microarray binders of probe aLefty2, primary screen, biochemical, biotinylated probe, 635/667 nm fluorescence (AID 1094); settings: higher = more signal;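 further: score merges spot fluorescence near 667 nm with spot signal-to-noise ratio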
[8] = test system: Noggin (protein binding on small-molecule microarray); assay: Noggin binders on small-molecule microarray, primary screen, biochemical, 635/667 nm fluorescence (AID 1095); settings: 635 nm fluorescence, higher = more signal;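 further: score merges 667 nm feature fluorescence with signal to noise over triplicate slides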
[9] = molecular target: Neurogenic locus notch homolog protein 3 (Homo sapiens) (UniProt Q9UM47); assay: NOTCH3 binders on small-molecule microarray, primary screen, biochemical, 635/667 nm fluorescence (AID 1096); settings: NOTCH3 binding, 635 nm fluorescence, higher = more signal
Sequence of Neurogenic locus notch homolog protein 3 (Homo sapiens) (Q9UM47 whole entry, looked up): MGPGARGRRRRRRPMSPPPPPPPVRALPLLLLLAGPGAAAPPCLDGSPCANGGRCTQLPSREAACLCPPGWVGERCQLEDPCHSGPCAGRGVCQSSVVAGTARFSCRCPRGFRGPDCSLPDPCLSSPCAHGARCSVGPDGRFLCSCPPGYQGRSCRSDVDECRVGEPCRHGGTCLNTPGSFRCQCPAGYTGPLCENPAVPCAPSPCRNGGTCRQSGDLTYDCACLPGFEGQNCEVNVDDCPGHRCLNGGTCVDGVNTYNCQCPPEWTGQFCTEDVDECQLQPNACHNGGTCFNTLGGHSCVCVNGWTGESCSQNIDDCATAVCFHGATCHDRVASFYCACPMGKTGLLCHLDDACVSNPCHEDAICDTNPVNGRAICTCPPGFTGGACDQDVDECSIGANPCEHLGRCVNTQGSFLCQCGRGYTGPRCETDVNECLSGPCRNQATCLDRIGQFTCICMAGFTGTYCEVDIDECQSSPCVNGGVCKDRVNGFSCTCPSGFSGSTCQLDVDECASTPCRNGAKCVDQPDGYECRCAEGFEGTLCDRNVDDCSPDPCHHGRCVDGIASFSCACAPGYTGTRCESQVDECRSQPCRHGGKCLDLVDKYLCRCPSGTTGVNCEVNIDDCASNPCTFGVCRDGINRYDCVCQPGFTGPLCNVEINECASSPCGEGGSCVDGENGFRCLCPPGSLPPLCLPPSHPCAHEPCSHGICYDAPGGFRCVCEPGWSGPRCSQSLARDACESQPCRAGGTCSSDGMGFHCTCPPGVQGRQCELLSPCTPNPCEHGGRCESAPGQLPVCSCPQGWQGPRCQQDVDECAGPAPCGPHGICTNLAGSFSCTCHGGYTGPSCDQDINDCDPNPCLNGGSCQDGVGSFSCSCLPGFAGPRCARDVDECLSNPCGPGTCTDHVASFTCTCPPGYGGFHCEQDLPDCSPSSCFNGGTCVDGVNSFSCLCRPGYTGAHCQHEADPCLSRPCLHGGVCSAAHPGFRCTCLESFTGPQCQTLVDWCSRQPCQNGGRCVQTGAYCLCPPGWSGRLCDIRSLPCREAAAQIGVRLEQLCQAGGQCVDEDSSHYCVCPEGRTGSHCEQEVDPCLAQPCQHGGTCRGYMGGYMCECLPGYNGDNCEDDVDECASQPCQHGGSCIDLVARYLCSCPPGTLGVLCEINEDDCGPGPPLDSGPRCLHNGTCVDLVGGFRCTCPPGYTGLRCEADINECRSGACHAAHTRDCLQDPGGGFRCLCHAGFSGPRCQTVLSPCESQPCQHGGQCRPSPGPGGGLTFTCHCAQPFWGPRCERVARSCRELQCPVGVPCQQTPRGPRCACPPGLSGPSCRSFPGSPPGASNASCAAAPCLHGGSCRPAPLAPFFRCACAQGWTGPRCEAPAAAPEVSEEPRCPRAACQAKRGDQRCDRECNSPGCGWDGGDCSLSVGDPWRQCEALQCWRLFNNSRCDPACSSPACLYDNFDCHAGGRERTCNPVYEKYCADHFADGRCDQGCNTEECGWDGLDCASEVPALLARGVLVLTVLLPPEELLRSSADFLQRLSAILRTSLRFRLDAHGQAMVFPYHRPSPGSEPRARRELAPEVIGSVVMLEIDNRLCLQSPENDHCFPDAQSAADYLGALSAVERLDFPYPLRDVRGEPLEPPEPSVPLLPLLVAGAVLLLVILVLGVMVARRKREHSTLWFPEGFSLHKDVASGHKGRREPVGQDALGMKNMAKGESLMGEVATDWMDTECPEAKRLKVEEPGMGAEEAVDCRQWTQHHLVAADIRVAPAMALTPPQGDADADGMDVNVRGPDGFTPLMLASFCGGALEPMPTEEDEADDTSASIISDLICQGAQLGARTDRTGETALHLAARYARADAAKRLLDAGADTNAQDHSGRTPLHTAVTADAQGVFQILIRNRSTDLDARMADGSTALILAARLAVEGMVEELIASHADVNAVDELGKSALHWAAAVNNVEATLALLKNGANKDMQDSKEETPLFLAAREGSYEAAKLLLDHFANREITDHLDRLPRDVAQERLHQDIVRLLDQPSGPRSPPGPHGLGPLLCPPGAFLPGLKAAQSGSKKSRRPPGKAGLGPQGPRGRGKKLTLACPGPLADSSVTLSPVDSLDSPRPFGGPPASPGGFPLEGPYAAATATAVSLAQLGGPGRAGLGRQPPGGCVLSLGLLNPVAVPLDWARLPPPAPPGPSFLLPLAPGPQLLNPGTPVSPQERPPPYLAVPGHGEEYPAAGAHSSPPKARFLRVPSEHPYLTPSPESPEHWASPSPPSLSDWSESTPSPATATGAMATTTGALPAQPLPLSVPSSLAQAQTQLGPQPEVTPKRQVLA

[10] = small-molecule microarray binders of probe aEGFR, primary screen, biochemical, biotinylated probe, 635/667 nm fluorescence (AID 1097); settings: higher = more signal;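 further: probe is a biotinylated anti-EGFR antibody binding compounds printed on slides; score combines fluorescence near 667 nm and signal to noise of each spot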
[11] = test system: Plasmodium falciparum Sir2 (PF13_0152, Sir2A); assay: pfSir2 binders on small-molecule microarrays, primary screen, biochemical, small-molecule microarray, 635 nm fluorescence (AID 1098); settings: small-molecule microarray binding, fluorescence 635 nm; higher = more signal;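 further: score merges spot fluorescence intensity with its signal-to-noise ratio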
[12] = small-molecule microarray binders of probe aDKK1, primary screen, biochemical, biotinylated probe, 635/667 nm fluorescence (AID 1099); settings: higher = more signal;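 further: score merges 667nm spot fluorescence with signal to noise across triplicate slides; reference of the scale not given here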
[13] = small-molecule microarray binders of probe aCHRDL2, primary screen, biochemical, biotinylated probe, 635/667 nm fluorescence (AID 1100); settings: higher = more signal
[14] = splicing luciferase reporter signal modulators, primary screen, spliceosome inhibition project, cell-based, HEK293, splice +/- reporter (AID 1101); settings: luminescence, 24 h, higher = more signal, called active from +8 up or from −8 down;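 further: HEK293 cells carrying a splicing-competent luciferase reporter gene; test concentration not given here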
[15] = molecular target: Fibroblast growth factor 10 (Homo sapiens) (UniProt O15520); assay: FGF10 binders on small-molecule microarrays, primary screen, biochemical, small-molecule microarray, 635 nm fluorescence (AID 1102); settings: FGF10 binding, fluorescence 635 nm, higher = more signal
Sequence of Fibroblast growth factor 10 (Homo sapiens) (O15520 whole entry, looked up): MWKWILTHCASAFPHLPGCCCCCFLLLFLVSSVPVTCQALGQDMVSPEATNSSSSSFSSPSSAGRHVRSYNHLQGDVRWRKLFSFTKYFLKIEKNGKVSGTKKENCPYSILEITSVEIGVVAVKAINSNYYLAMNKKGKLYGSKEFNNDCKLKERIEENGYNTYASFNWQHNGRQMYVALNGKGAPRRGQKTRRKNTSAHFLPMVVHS

[16] = test system: glycogen synthase kinase-3 (GSK3A per assay name; protocol says GSK3B); assay: GSK3 binders on small-molecule microarrays, primary screen, biochemical, small-molecule microarray, 635 nm fluorescence, GSK3A (AID 1103); settings: small-molecule microarray binding, fluorescence 635 nm; higher = more signal; further: the record names both GSK3A and GSK3B
[17] = molecular target: Epidermal growth factor receptor (Homo sapiens) (UniProt P00533); assay: EGFR binders on small-molecule microarrays, primary screen, biochemical, small-molecule microarray, 635 nm fluorescence (AID 1104); settings: EGFR binding, higher = more signal;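 further: score merges 667 nm emission intensity with spot signal to noise over triplicate slides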
Sequence of Epidermal growth factor receptor (Homo sapiens) (P00533 whole entry, looked up): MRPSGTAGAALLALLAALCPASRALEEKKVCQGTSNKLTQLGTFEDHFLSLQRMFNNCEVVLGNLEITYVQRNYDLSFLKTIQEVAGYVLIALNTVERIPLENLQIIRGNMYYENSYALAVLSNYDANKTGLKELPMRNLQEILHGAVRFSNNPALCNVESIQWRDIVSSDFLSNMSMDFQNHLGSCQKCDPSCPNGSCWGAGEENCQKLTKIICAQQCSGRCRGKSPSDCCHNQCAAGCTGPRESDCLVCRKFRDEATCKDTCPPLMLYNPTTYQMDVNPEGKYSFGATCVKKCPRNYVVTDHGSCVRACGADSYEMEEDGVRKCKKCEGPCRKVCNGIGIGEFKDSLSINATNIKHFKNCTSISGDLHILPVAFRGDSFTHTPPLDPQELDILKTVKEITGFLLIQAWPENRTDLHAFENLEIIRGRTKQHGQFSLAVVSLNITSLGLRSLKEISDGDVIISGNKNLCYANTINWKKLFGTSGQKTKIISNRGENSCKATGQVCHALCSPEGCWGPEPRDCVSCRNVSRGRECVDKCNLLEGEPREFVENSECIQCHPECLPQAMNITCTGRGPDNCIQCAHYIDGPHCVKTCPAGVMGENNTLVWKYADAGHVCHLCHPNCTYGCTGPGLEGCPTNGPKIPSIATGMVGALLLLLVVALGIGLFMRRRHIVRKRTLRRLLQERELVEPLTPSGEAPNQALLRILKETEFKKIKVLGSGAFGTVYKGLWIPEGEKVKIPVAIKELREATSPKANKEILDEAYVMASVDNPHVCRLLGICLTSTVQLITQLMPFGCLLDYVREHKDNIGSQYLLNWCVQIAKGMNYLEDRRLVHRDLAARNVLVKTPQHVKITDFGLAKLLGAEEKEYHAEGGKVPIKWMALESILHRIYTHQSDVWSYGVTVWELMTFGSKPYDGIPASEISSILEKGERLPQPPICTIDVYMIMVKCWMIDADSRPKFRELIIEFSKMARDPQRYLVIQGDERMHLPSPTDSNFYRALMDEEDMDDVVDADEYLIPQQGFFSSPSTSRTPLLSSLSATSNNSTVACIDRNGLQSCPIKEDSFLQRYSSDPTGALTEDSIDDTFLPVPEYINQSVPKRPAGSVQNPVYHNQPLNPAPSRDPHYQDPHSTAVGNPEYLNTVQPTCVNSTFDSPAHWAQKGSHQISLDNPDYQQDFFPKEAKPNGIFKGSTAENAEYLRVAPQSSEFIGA

[18] = molecular target: Follistatin-related protein 3 (Homo sapiens) (UniProt O95633); assay: FSTL3 binders on small-molecule microarrays, primary screen, biochemical, small-molecule microarray, 635 nm fluorescence (AID 1105); settings: FSTL3 binding, higher = more signal;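 further: score merges emission near 667 nm and signal to noise per printed spot across three slides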
Sequence of Follistatin-related protein 3 (Homo sapiens) (O95633 whole entry, looked up): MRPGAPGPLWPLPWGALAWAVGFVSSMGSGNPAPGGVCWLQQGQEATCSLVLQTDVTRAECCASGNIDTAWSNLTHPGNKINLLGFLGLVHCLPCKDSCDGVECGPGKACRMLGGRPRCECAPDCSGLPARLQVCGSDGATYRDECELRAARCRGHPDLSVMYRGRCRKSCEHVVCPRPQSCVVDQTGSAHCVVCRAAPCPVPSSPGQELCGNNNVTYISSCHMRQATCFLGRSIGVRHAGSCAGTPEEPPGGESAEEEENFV

[19] = molecular target: Dickkopf-related protein 1 (Homo sapiens) (UniProt O94907); assay: DKK1 binders on small-molecule microarrays, primary screen, biochemical, small-molecule microarray, 635 nm fluorescence scan (AID 1106); settings: DKK1 binding, higher = more signal;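 further: score merges emission near 667 nm with signal to noise over three replicate slides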
Sequence of Dickkopf-related protein 1 (Homo sapiens) (O94907 whole entry, looked up): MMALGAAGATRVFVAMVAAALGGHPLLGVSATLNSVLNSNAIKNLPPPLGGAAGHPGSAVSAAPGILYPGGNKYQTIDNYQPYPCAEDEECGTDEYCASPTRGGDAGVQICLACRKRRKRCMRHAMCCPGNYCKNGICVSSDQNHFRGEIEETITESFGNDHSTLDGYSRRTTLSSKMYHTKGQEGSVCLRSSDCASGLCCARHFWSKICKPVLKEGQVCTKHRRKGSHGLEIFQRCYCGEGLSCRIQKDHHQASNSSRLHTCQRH

[20] = test system: Inhibin beta A chain (activin A); assay: INHBA (activin A) binders on microarrays, primary screen, biochemical, small-molecule microarray, 635 nm fluorescence scan (AID 1107); settings: small-molecule microarray binding, higher = more signal;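 further: mouse activin A protein probed at 4.33 µg/mL on printed slides; score merges bound-protein fluorescence near 667 nm with spot signal-to-noise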

For `[N-]=[N+]=Nc1ccccc1C[C@]1(C(=O)NCCN2CCOCC2)N=C(c2ccc(OCCCO)cc2)O[C@H]1c1ccccc1`, the composite z-score [1] was 1.31, the z-score [2] was 3.66 (inactive) and the z-score [3] was -1.17 (inactive). For the same compound, the z-score [4] was -1.78 (inactive), the composite z-score [5] was 3.24 and the z-score [6] was 0.681 (inactive). It also gave a composite z-score [7] of 0.0029, a composite z-score [8] of 0.599 and a composite z-score [9] of 0.482. The composite z-score [10] was 0.0756, the composite z-score [11] was 1.09 and the composite z-score [12] was 0.641. For the same compound, the composite z-score [13] was 0.273, the z-score [14] was 0.183 (inactive) and the composite z-score [15] was 0.484. The composite z-score [16] was 1.31, the composite z-score [17] was -0.117 and the composite z-score [18] was -0.391. For the same compound, the composite z-score [19] was -0.019 and the composite z-score [20] was -0.16.

For `COCCOC(=O)N1C(=O)[C@@]2(c3cc(C#CCC(C(=O)OC)C(=O)OC)ccc31)[C@H](c1ccccc1OCCO)N1[C@H](c3ccccc3)[C@H](c3ccccc3)OC(=O)[C@H]1[C@@H]2C(N)=O`, the composite z-score [1] was 1.17, the z-score [2] was 1.47 (inactive) and the z-score [3] was 0.951 (inactive). For the same compound, the z-score [4] was 4.79 (inactive), the composite z-score [5] was 2.74 and the z-score [6] was 1.12 (inactive). It also gave a composite z-score [7] of 0.0074, a composite z-score [8] of 0.726 and a composite z-score [9] of 1.1. For the same compound, the composite z-score [10] was -0.0346, the composite z-score [11] was 1.38 and the composite z-score [12] was 0.152. For the same compound, the composite z-score [13] was 0.188, the z-score [14] was -5.03 (inactive) and the composite z-score [15] was 1.22. It also gave a composite z-score [16] of 1.31, a composite z-score [17] of 0.249 and a composite z-score [18] of 1.13. For the same compound, the composite z-score [19] was 0.451 and the composite z-score [20] was 0.0274.

With `COc1ccc(C(=O)Nc2cccc(CN3C(=O)[C@]4(O[C@H](CC(=O)N5CCC[C@H]5CO)[C@@H]([Si](C)(C)c5ccc(OC)cc5)[C@@H]4C)c4ccccc43)c2)cc1` the composite z-score [1] was 1.38, the z-score [2] was -0.979 (inactive) and the z-score [3] was -0.22 (inactive). The z-score [4] was -0.378 (inactive), the composite z-score [5] was 2.34 and the z-score [6] was 0.44 (inactive). The composite z-score [7] was -0.181, the composite z-score [8] was 0.467 and the composite z-score [9] was 0.869. The composite z-score [10] was -0.157, the composite z-score [11] was 1.27 and the composite z-score [12] was -0.202. For the same compound, the composite z-score [13] was -0.067, the z-score [14] was -0.0342 (inactive) and the composite z-score [15] was 0.703. For the same compound, the composite z-score [16] was 1.12, the composite z-score [17] was 0.317 and the composite z-score [18] was 0.737. The composite z-score [19] was 0.65 and the composite z-score [20] was -0.0762.

In the case of `C=CCC(OC(C)=O)[C@@H]1[C@@H](N(Cc2ccc(-c3ccccc3)cc2)C(=O)Cc2ccc(OC)cc2)c2cc(OCCCO)ccc2N1C(=O)c1ccc2ccccc2n1` (stereo not given in full), the composite z-score [1] is reported as -0.298, the z-score [2] is reported as -1.15 (inactive) and the z-score [3] is reported as -0.832 (inactive). The z-score [4] was -0.551 (inactive), the composite z-score [5] was 1.02 and the z-score [6] was 0.374 (inactive). For the same compound, the composite z-score [7] was 0.0171, the composite z-score [8] was -0.49 and the composite z-score [9] was 0.0617. It also gave a composite z-score [10] of -0.0784, a composite z-score [11] of -0.245 and a composite z-score [12] of -0.106. The composite z-score [13] was 0.027, the z-score [14] was -1.33 (inactive) and the composite z-score [15] was -0.19. For the same compound, the composite z-score [16] was -0.494, the composite z-score [17] was 0.24 and the composite z-score [18] was -0.0321. For the same compound, the composite z-score [19] was 0.37 and the composite z-score [20] was 1.48.

With `COC(=O)[C@@]1(Cc2ccc(F)cc2)[C@H]2c3cc(C(=O)N(C)C)n(CCc4ccccn4)c3C[C@H]2CN1C(=O)c1ccccc1` the composite z-score [1] was 1.16, the z-score [2] was 2.9 (inactive) and the z-score [3] was 0.423 (inactive). For the same compound, the z-score [4] was -0.616 (inactive), the composite z-score [5] was 3.94 and the z-score [6] was 0.196 (inactive). It also gave a composite z-score [7] of -0.0278, a composite z-score [8] of 0.259 and a composite z-score [9] of 0.861. It also gave a composite z-score [10] of 0.709, a composite z-score [11] of 0.219 and a composite z-score [12] of 0.849. For the same compound, the composite z-score [13] was 0.312, the z-score [14] was -3.62 (inactive) and the composite z-score [15] was 0.355. For the same compound, the composite z-score [16] was 1.36, the composite z-score [17] was 0.472 and the composite z-score [18] was 0.869. For the same compound, the composite z-score [19] was 0.41 and the composite z-score [20] was 0.403.

In the case of `COCCCNC(=O)[C@@]1(c2ccc([N+](=O)[O-])cc2)CC(=O)N(CC23CC4CC(CC(C4)C2)C3)[C@@H]1c1ccc(CO)cc1`, the composite z-score [1] is reported as 1.54, the z-score [2] is reported as 0.38 (inactive) and the z-score [3] is reported as -0.634 (inactive). The z-score [4] was -0.101 (inactive), the composite z-score [5] was 2.28 and the z-score [6] was 1.45 (inactive). For the same compound, the composite z-score [7] was 0.0054, the composite z-score [8] was 1.54 and the composite z-score [9] was 1.08. For the same compound, the composite z-score [10] was 0.0117, the composite z-score [11] was 1.61 and the composite z-score [12] was 0.0245. The composite z-score [13] was -0.0133, the z-score [14] was 0.00653 (inactive) and the composite z-score [15] was 1.22. For the same compound, the composite z-score [16] was 1.31, the composite z-score [17] was 0.905 and the composite z-score [18] was 1.48. For the same compound, the composite z-score [19] was 1.08 and the composite z-score [20] was 0.703.

With `O=c1cccc(C=Cc2ccccc2)o1` the composite z-score [1] was -0.127, the z-score [2] was -0.411 (inactive) and the z-score [3] was -1.06 (inactive). The z-score [4] was 1.14 (inactive), the composite z-score [5] was -0.756 and the z-score [6] was 0.573 (inactive). The composite z-score [7] was -0.214, the composite z-score [8] was 0.104 and the composite z-score [9] was -1.13. It also gave a composite z-score [10] of -0.142, a composite z-score [11] of -1.32 and a composite z-score [12] of 0.121. The composite z-score [13] was 0.756, the z-score [14] was -0.121 (inactive) and the composite z-score [15] was -0.629. The composite z-score [16] was 0.0144, the composite z-score [17] was -1.16 and the composite z-score [18] was -0.657. The composite z-score [19] was -1.36 and the composite z-score [20] was 0.758.

In the case of `COc1ccc([Si](C)(C)[C@@H]2[C@@H](CCn3cc([C@H](O)c4ccccc4)nn3)O[C@]3(C(=O)N(Cc4ccc(N5C(=O)c6cccc7cccc5c67)cc4)c4ccccc43)[C@H]2C)cc1`, the composite z-score [1] is reported as 0.534, the z-score [2] is reported as 0.316 (inactive) and the z-score [3] is reported as -0.197 (inactive). The z-score [4] was 1.64 (inactive), the composite z-score [5] was 1 and the z-score [6] was 1.05 (inactive). The composite z-score [7] was -0.0237, the composite z-score [8] was -0.345 and the composite z-score [9] was 0.0481. The composite z-score [10] was -0.217, the composite z-score [11] was 0.286 and the composite z-score [12] was -0.187. The composite z-score [13] was -0.0017, the z-score [14] was -1.5 (inactive) and the composite z-score [15] was -0.456. It also gave a composite z-score [16] of -0.513, a composite z-score [17] of -0.471 and a composite z-score [18] of -0.586. The composite z-score [19] was -0.795 and the composite z-score [20] was -0.409.

For `CCOC(=O)C1=C[C@@H](C(C)C)N(S(=O)(=O)c2ccc(C)cc2)[C@H]1c1ccc(C(C)C)cc1`, the composite z-score [1] was 1.25, the z-score [2] was 0.129 (inactive) and the z-score [3] was 2.04 (inactive). For the same compound, the z-score [4] was 0.612 (inactive), the composite z-score [5] was 3.02 and the z-score [6] was -0.35 (inactive). For the same compound, the composite z-score [7] was 0.112, the composite z-score [8] was 0.75 and the composite z-score [9] was 1.09. The composite z-score [10] was -0.0381, the composite z-score [11] was 1.65 and the composite z-score [12] was -0.132. The composite z-score [13] was -0.229, the z-score [14] was 0.449 (inactive) and the composite z-score [15] was 1.04. For the same compound, the composite z-score [16] was 1.3, the composite z-score [17] was 0.848 and the composite z-score [18] was 1.35. For the same compound, the composite z-score [19] was 0.57 and the composite z-score [20] was 0.375.

Source: PubChem BioAssay
